Only some compounds are listed: those with a hit (about 2.4% of all), similar ones and a draw of the others.
D2 PAM-1: positive allosteric modulators of human D2 dopamine receptor; P14416; HEK293 T-REx D2, calcium flux, EC20 dopamine potentiation; hit rate 0.34% among 340,000; potentiation, % at 10 µM;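 active = potentiation over 3 SD above the plate norm, cut at about 30% in these data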
Target sequence (P14416 whole entry, looked up): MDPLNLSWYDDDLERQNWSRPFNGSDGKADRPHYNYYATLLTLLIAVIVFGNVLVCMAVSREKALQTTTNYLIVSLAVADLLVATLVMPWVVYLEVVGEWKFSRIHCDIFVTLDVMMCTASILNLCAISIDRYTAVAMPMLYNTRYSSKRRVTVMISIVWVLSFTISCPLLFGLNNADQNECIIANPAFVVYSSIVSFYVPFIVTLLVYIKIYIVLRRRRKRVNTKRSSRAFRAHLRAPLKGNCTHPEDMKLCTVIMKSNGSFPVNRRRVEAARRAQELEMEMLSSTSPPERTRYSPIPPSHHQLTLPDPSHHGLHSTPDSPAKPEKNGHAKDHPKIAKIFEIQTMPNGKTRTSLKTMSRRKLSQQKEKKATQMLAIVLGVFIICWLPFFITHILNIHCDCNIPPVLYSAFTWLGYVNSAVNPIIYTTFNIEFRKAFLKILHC
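Calcium flux readout, no-wash dye, 1 read/s. Inducible HEK293 Trex D2 line, overnight 30 C. Compound alone 180 s (agonist flags), then EC20 dopamine, another 180 s to score potentiation.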
D2 ag-1: D2 dopamine receptor (human) agonism. AID 485358. activation, % at 2 µM. P14416. hit rate 0.53% among 340,000. HEK293 T-REx D2 cells, calcium flux agonist mode;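 active = activation over 3 SD above normal in the single-dose calcium agonist read, cut at about 30% in these data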
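HEK293 Trex D2 cells, tetracycline-induced, o/n 30 C 5% CO2; no-wash Ca dye, RT 30–90 min; 10-cycle baseline, 23 nl cpd added, kinetic Ca read 180 s; agonist hits = positive Ca response.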
D2 ag-2: human D2 receptor agonism in beta-arrestin assay; P14416; DiscoveRx PathHunter D2 beta-arrestin, luminescence, 90 min; 100% = 57 uM dopamine signal; activation, % (concentration not given with the values); hit rate 0.084% among 360,000; AID 624465; in the data active = activation above about 40%; inconclusive = between about 15% and that limit
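Agonist mode: compounds alone added to overnight-plated D2 PathHunter cells for 90 min at 37 C, with 57 uM final dopamine (EC100) defining full response. Beta-arrestin recruitment detected by chemiluminescent reagent, read after 1 h at ambient temperature.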
D2 PAM-2: positive allosteric modulators of human D2 dopamine receptor; P14416; DiscoveRx D2 beta-arrestin cells, luminescence, 90 min; 100% = 57 uM dopamine signal; potentiation, % (test concentration not listed); hit rate 0.23% among 360,000; AID 624464; in the data active = potentiation above about 50%; inconclusive = mostly about 30% to 49%
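PathHunter D2 cells, attached overnight at 37 deg C, received compound in DMSO plus dopamine at EC20 (50 nM final) for 90 min at 37 deg C. Beta-arrestin recruitment was read as luminescence after 1 h with detection reagent at ambient temperature.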
D2 antagonist: antagonists of human D2 dopamine receptor; P14416; HEK293 TREx D2 cells, calcium flux, dopamine EC80; inhibition, % at 10 µM; hit rate 2% among 340,000; AID 485344; in the data active = inhibition above about 30%; inactive = below that, where a call was filed
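Calcium flux kinetic readout in an inducible HEK293 TREx D2 line plated overnight at 30 C. After 180 s compound exposure, an EC80 dopamine challenge follows with another 180 s kinetic read to detect antagonism.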
Large screens that a line does not name were inactive.

Cc1cc(F)c(F)c(C(=O)N2CCCCC2C)c1Cl (stereo unspecified)	none
O=C1NC(=Nc2ccc(Cl)cc2)/C(=C/c2ccco2)S1	D2 antagonist 59
CC(=O)Nc1ccc(C(=O)N2CCCC2)cc1	D2 PAM-1 32
O=C(Nc1nc2ccccc2[nH]1)c1ccc(OC(F)F)cc1	none
O=C(COC(=O)c1c(F)cccc1F)Nc1ccc2[nH]c(=O)[nH]c2c1	D2 antagonist 65
CC(C)c1ccc(NC(=S)NC2CCN(Cc3ccccc3)CC2)cc1	D2 antagonist 52
Cc1cc(C(=O)NC2CCCCC2)c2cc(F)ccc2n1	D2 antagonist 31.5
Cc1cc(-n2c(C)cc(C(=O)COc3ccccc3[N+](=O)[O-])c2C)no1	none (no result: D2 PAM-1, D2 ag-1, D2 antagonist)
COc1ccc(CCn2c(N)cc(=O)[nH]c2=S)cc1OC	D2 PAM-1 33.9
COc1ccccc1/C=C/C(=O)NCCC1=CCCCC1	D2 antagonist 35
CC(O)CNCCOc1ccccc1OCc1ccccc1 (stereo unspecified)	D2 antagonist 45
Cc1cccc(-c2noc(-c3ccccc3OCC(=O)Nc3ccc([N+](=O)[O-])cc3)n2)c1	none (no result: D2 PAM-1, D2 ag-2, D2 PAM-2, D2 antagonist)
COc1cccc2sc3cc(C#CC4(O)CCCCC4)ccc3c(=O)c12	D2 ag-2 inconclusive (no result: D2 PAM-1, D2 ag-1, D2 antagonist)
COc1ccccc1/C=C/C(=O)OCC(=O)Nc1ccc2c(c1)OCCO2	none
COc1ccc(N2C(=O)C(Cl)=C(N3CCN(Cc4ccccc4)CC3)C2=O)cc1	none (no result: D2 PAM-1, D2 ag-1, D2 antagonist)
O=C1CCCc2ccccc2N1	D2 PAM-1 46
CCOc1cccc(OCCOCCN(C)Cc2ccccc2)c1	D2 antagonist 30
O=C(NC1CC(=O)N(c2ccc(F)cc2)C1)C(c1ccccc1)c1ccccc1 (stereo unspecified)	none (no result: D2 ag-2, D2 PAM-2, D2 antagonist)
Cc1ccccc1OCC(O)CN1CCN(C)CC1 (stereo unspecified)	none
COc1ccc(/C=N/N(C(C)=O)c2nc(-c3ccc(C)cc3)cs2)cc1	D2 PAM-1 30
Cc1cc(C)c(C#N)c(N2CCN(CCOc3ccc(Cl)cc3)CC2)n1	D2 antagonist 121
CCCCN(Cc1ccccc1)C(=O)CN(C)S(=O)(=O)c1ccc2c(c1)c(=O)n(C)c(=O)n2C	none (no result: D2 ag-2, D2 PAM-2, D2 antagonist)
O=C(CSc1nnc(C2CC2)n1Cc1ccccc1)N1CCN(S(=O)(=O)c2ccccc2)CC1	none
CCN(CCN(C)C)C(=O)C1CCN(S(=O)(=O)c2c(C)noc2/C=C/c2ccccc2F)CC1	none
Cc1c(C(=O)OC2CCCCC2)sc2nc[nH]c(=O)c12	D2 PAM-1 30.9
Cc1ccc(NC(=O)CSc2nc(-c3cccs3)nc3cc(=O)[nH]n23)cc1	none (no result: D2 ag-2, D2 PAM-2, D2 antagonist)
Cn1cccc1/C=N/N1CCN(c2ccccn2)CC1	D2 ag-1 31
Cc1c2ccccc2nc2c(F)c(NC(C)C)c(F)c(F)c12	D2 ag-1 45
COC1CCCN(C(=O)c2ccc3oc(Cc4ccc(Cl)cc4)nc3c2)C1 (stereo unspecified)	D2 antagonist 30.6
Cc1c(C2=CCN(S(=O)(=O)c3ccc(CC(C)C)cc3)CC2)c2ccccc2n1CC(=O)N1CCCC1	none (no result: D2 ag-2, D2 PAM-2, D2 antagonist)
Cc1ccc(S(=O)(=O)NCC(=O)NCC(=O)N2CCN(c3ncccn3)CC2)cc1C	none
COC(=O)c1sccc1NC(=O)Cc1ccc(Br)cc1	D2 antagonist 42
CC(C)OP(=O)(OC(C)C)C(Nc1ccc(C(=O)O)cc1)c1ccccc1 (stereo unspecified)	D2 PAM-1 30
Cc1ccc2c(CNC3CCCCC3)c(C(=O)O)n(Cc3ccc(F)cc3)c2c1	none (no result: D2 PAM-1, D2 ag-2, D2 PAM-2, D2 antagonist)
CC1(C(=O)NC2CCN(Cc3ccccc3)CC2)CCN1Cc1ccc2ccccc2c1 (stereo unspecified)	none (no result: D2 PAM-1, D2 ag-1, D2 antagonist)
Cn1c(Cn2nnc3ccccc32)nnc1SCC(N)=O	D2 PAM-1 34
CC(C)n1nccc1N(Cc1ccc(C#N)cc1)S(=O)(=O)c1ccccc1	none
CN(CCC1CCOCC1)C(=O)CC1C(=O)NCCN1Cc1c(F)cccc1Cl (stereo unspecified)	none

From PubChem BioAssay
